Experimental findings from PubChem BioAssay (NCI) are described below.

Among the test systems are SR leukemia; RPMI-8226 leukemia; OVCAR-8 ovarian; OVCAR-5 ovarian; OVCAR-4 ovarian; SK-OV-3 ovarian; IGROV1 ovarian; OVCAR-3 ovarian; HS 578T breast; NCI/ADR-RES ovarian; T-47D breast; BT-549 breast; MDA-MB-435 melanoma; SW-620 colon; MCF7 breast; HCT-116 colon; HCC-2998 colon; KM12 colon.
Holding throughout (assay): NCI-60 one-dose screen, 48 h (100 = growth as untreated, 0 = no growth, -100 = all killed)
Common to all, as to conditions: 10 µM unless noted

This is part of a sample that, as a whole, favours compounds with a hit. Of some 83,000 tested, about 20% had one in any assay.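 Values shown are percent growth following 48 h exposure of cells in 96-well plates to a single concentration of compound; below 10 was considered active.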 Values without a mark were called inactive. Activity calls are given as the source filed them.

For `Cc1ccc(-c2nc([P+](c3ccccc3)(c3ccccc3)c3ccccc3)c(N3C[C@H]4C[C@H](C3)c3cccc(=O)n3C4)o2)cc1`, the growth with SR leukemia is 87.9%; in the assay with RPMI-8226 leukemia, 11.5%; in the assay with OVCAR-8 ovarian it was 86.6%; in the assay with OVCAR-5 ovarian, 105%; in the assay with OVCAR-4 ovarian, 77.3%; in the assay with SK-OV-3 ovarian, 123%. In addition, the growth was 46.4% with IGROV1 ovarian; 54% in the assay with OVCAR-3 ovarian; 94.4% in the assay with HS 578T breast; 94.9% in the assay on NCI/ADR-RES ovarian; 38.5% in the assay on T-47D breast; 56.2% in the assay on BT-549 breast. Besides, the growth in the assay with MDA-MB-435 melanoma was 44.4%; with SW-620 colon it was 85.6%; in the assay on MCF7 breast, 67.3%; in the assay on HCT-116 colon, 88.2%; in the assay on HCC-2998 colon it was 71.3%; in the assay with KM12 colon, 43.6%.
Regarding `COc1ccc(-c2n[nH]nc2-c2cc3ccccc3s2)cc1O`, the growth in the assay with SR leukemia was 18.6%; in the assay on RPMI-8226 leukemia, 21.1%; with OVCAR-8 ovarian it was 27.7%; in the assay with OVCAR-5 ovarian it was 38.2%; in the assay with OVCAR-4 ovarian it was 52.4%; with SK-OV-3 ovarian, 15.5%. Moreover, the growth with IGROV1 ovarian is 49%; in the assay on OVCAR-3 ovarian it was 16.1%; in the assay on HS 578T breast, 18.3%; in the assay with NCI/ADR-RES ovarian, 13.5%; in the assay with T-47D breast it was 43.8%; in the assay on BT-549 breast it was 24.1%. Besides, the growth is -32.9% (active) in the assay on MDA-MB-435 melanoma; 26.6% with SW-620 colon; 19.7% with MCF7 breast; 18.2% with HCT-116 colon; 29.2% with HCC-2998 colon; 22.7% in the assay with KM12 colon.
Turning to `Cn1c(/C(C#N)=C/c2ccc3ccccc3c2)cc2ccccc21`, the growth with SR leukemia was 19.5%; in the assay on RPMI-8226 leukemia, 5.55% (active); with OVCAR-8 ovarian it was 30.3%; in the assay with OVCAR-5 ovarian it was 34.4%; in the assay with OVCAR-4 ovarian it was 56.5%; with SK-OV-3 ovarian it was 58.8%. Besides, the growth with IGROV1 ovarian is 21.2%; in the assay on OVCAR-3 ovarian it was -0.996% (active); in the assay on HS 578T breast, 23.8%; in the assay on NCI/ADR-RES ovarian, -18.4% (active); in the assay on T-47D breast it was 73.4%; in the assay with BT-549 breast it was -16.6% (active). In addition, the growth is -14.7% (active) in the assay with MDA-MB-435 melanoma; 26.4% in the assay with SW-620 colon; 14.1% in the assay with MCF7 breast; 8.56% (active) in the assay with HCT-116 colon; 16.9% with HCC-2998 colon; 15.1% in the assay with KM12 colon.
As to `Cc1cc(N2CCCC2)nc(N(CCNc2ccnc3cc(Cl)ccc23)Cc2ccco2)n1`, the growth was -14.9% (active) with SR leukemia; -42.3% (active) in the assay on RPMI-8226 leukemia; 57% in the assay with OVCAR-8 ovarian; 25.3% in the assay with OVCAR-5 ovarian; 38.6% with OVCAR-4 ovarian; 65.5% with SK-OV-3 ovarian. Moreover, the growth in the assay on IGROV1 ovarian is 4.93% (active); in the assay with OVCAR-3 ovarian, 13.8%; with HS 578T breast, 62.1%; in the assay on NCI/ADR-RES ovarian it was 18.4%; in the assay on T-47D breast it was 12.4%; in the assay on BT-549 breast it was 22.3%. The growth is 44% in the assay with MDA-MB-435 melanoma; 25.5% in the assay on SW-620 colon; 17.9% in the assay with MCF7 breast; -50.9% (active) in the assay with HCT-116 colon; 76.6% with HCC-2998 colon; 50% with KM12 colon.
In the case of `CC(=O)c1c(C)[nH]c(-c2nc3ccc(N4CCN(C)CC4)cc3[nH]2)c1-c1ccc2c(c1)OCCO2`, the growth in the assay with SR leukemia was 46.2%; in the assay with RPMI-8226 leukemia, 7.78% (active); with OVCAR-8 ovarian, 48.2%; with OVCAR-5 ovarian, 46.4%; with OVCAR-4 ovarian, 43%; in the assay on SK-OV-3 ovarian, 28.7%. Further, the growth in the assay on IGROV1 ovarian is 23%; in the assay with OVCAR-3 ovarian, 46%; in the assay on HS 578T breast it was 30.1%; with NCI/ADR-RES ovarian, 53%; with T-47D breast, 37.7%; with BT-549 breast, 63%. Moreover, the growth was 34.9% in the assay on MDA-MB-435 melanoma; 59.7% with SW-620 colon; 10.5% in the assay on MCF7 breast; 32.1% in the assay with HCT-116 colon; 45% in the assay with HCC-2998 colon; 48.9% in the assay with KM12 colon.
On to `CCc1cccc(CC)c1NC(=O)c1sc2nc3c(cc2c1N)CCCC3`, for which the growth in the assay on SR leukemia was 18.2%; in the assay on RPMI-8226 leukemia, 85.8%; with OVCAR-8 ovarian it was 84.7%; in the assay with OVCAR-5 ovarian, 95.3%; in the assay on OVCAR-4 ovarian, 78.2%; in the assay with SK-OV-3 ovarian, 81.9%. Also, the growth with IGROV1 ovarian was 64.5%; in the assay on OVCAR-3 ovarian it was 54.6%; in the assay with HS 578T breast, 65.2%; with NCI/ADR-RES ovarian, 45.3%; in the assay on T-47D breast, 64.3%; in the assay on BT-549 breast it was 74.8%. Moreover, the growth in the assay on MDA-MB-435 melanoma was 7.29% (active); in the assay with SW-620 colon, 70.8%; in the assay on MCF7 breast, 42.5%; in the assay on HCT-116 colon it was 71%; with HCC-2998 colon, 95.4%; in the assay on KM12 colon, 70%.
`COc1cc(-c2cc3ncccc3c3nc(N)c4cccnc4c23)cc(OC)c1OC`: the growth with SR leukemia was 28.3%; with RPMI-8226 leukemia, 23.2%; in the assay on OVCAR-8 ovarian it was 26.9%; with OVCAR-5 ovarian, 35.7%; in the assay with OVCAR-4 ovarian, 54.3%; with SK-OV-3 ovarian, 20.5%. Also, the growth with IGROV1 ovarian was 41%; in the assay on OVCAR-3 ovarian it was 15.1%; in the assay with HS 578T breast it was 16.8%; in the assay with NCI/ADR-RES ovarian, 10.5%; in the assay on T-47D breast, 35%; in the assay on BT-549 breast, 27.6%. Further, the growth is -33.7% (active) in the assay with MDA-MB-435 melanoma; 23.9% in the assay with SW-620 colon; 21.7% in the assay on MCF7 breast; 9.87% (active) in the assay with HCT-116 colon; 40.2% in the assay with HCC-2998 colon; 30.8% with KM12 colon.
On to `Oc1cccc2ccc(N/N=C/c3cc(CN4CCCCC4)c(O)c4ncccc34)nc12`, for which the growth in the assay with SR leukemia is -12.7% (active); with RPMI-8226 leukemia it was 0.883% (active); in the assay on OVCAR-8 ovarian it was 8.27% (active); with OVCAR-5 ovarian, 36.4%; with OVCAR-4 ovarian, 8.09% (active); with SK-OV-3 ovarian, -30.5% (active). Further, the growth was 14.3% in the assay with IGROV1 ovarian; 7.62% (active) in the assay on OVCAR-3 ovarian; 17.1% in the assay on HS 578T breast; 8.58% (active) in the assay on NCI/ADR-RES ovarian; 25.3% in the assay with T-47D breast; 11.1% in the assay with BT-549 breast. For the same compound, the growth with MDA-MB-435 melanoma was 20.2%; in the assay with SW-620 colon it was 16%; with MCF7 breast it was 10.3%; in the assay with HCT-116 colon it was 1.57% (active); in the assay with HCC-2998 colon, 5.61% (active); with KM12 colon it was 9.18% (active).
